# According to PubChem BioAssay (NCATS):
# Inconclusive results are not listed. Entries that show only a call come without a potency. Active and inactive are the calls of the source. Calls come from the whole dose curve; as a rule, active = well fitted curve in the direction sought with a large enough effect; inconclusive = small, poorly fitted or top-dose-only effect, or another doubt; inactive = no such curve, though single readings can be large; an effect the other way counts as inactive or inconclusive.
# Experiments:
# [1] = biological target: Glutathione peroxidase 1 (Homo sapiens) (UniProt P07203); test: Primary qHTS Assay for Inhibitors of Recombinant Selenoprotein Glutathione Peroxidase 1 (GPX1) (AID 1845191); note: nearly all actives have a fitted effect of over 65% in size
# Sequence of Glutathione peroxidase 1 (Homo sapiens) (P07203 whole entry, looked up): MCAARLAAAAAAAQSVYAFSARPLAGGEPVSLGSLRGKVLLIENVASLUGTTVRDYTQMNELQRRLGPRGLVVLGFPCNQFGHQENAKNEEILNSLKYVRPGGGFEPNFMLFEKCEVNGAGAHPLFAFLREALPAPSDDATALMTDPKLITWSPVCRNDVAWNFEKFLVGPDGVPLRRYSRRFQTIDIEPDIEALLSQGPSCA
# Summary of the method: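 GPX1 10 nM, GR 100 nM, GSH 1 mM, NADPH 0.5 mM, CHP 0.5 mM (final). 30-min cpd preincubation, RT. Ex340/Em450 read t=0, t=15 min.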
# [2] = biological target: Phospholipid hydroperoxide glutathione peroxidase GPX4 (Homo sapiens) (UniProt P36969); test: Primary qHTS Assay for Inhibitors of Recombinant Selenoprotein Glutathione Peroxidase 4 (GPX4) (AID 1845192); note: nearly all actives have a fitted effect of over 65% in size
# Sequence of Phospholipid hydroperoxide glutathione peroxidase GPX4 (Homo sapiens) (P36969 whole entry, looked up): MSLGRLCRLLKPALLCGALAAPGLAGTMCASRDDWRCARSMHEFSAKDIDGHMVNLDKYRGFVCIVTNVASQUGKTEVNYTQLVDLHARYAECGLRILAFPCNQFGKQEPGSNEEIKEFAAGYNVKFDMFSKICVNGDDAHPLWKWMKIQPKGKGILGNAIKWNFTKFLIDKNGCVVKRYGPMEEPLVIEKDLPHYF
# Summary of the method: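 qHTS, GR-coupled: GPX4 200 nM + cpd 30 min RT → GSH 1 mM, NADPH 0.5 mM, GR 100 nM → CHP 0.5 mM start; fluor 340/450 at t0 and t15 min; no-enzyme wells as control.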
# [3] = Quantitative High-Throughput drug screen in 47 multiple myeloma cell lines against the NCATS MIPE library collection: FR4_PLB cell viability assay (AID 1918924; note: nearly all actives have a fitted effect of over 35% in size; note: potency is the fitted concentration of half-maximal effect)
# Summary of the method: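 qHTS of the MIPE 4.0 collection: 500 myeloma cells/well, 48 h drug exposure at 37C in 5% CO2, then CellTiter-Glo for 5 min at room temperature before luminescence reading.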
# [4] = Quantitative High-Throughput drug screen in 47 multiple myeloma cell lines against the NCATS MIPE library collection: Delta47_JCRB cell viability assay (AID 1918925; note: nearly all actives have a fitted effect of over 45% in size; note: potency is the fitted concentration of half-maximal effect)
# Summary of the method: (§1)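 CellTiter-Glo ATP luminescence gave viability after 48 h compound treatment at 37C of 500 multiple myeloma cells per well. Normalisation used DMSO-only wells as 100% and media-only wells as 0% viability; primary qHTS of approved and investigational drugs.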
# [5] = Quantitative High-Throughput drug screen in 47 multiple myeloma cell lines against the NCATS MIPE library collection: EJM_DSMZ cell viability assay (AID 1918926; note: nearly all actives have a fitted effect of over 30% in size; note: potency is the fitted concentration of half-maximal effect)
# Summary of the method: as §1
Compound,Potency [1],Potency [2],Potency [3],Potency [4],Potency [5]
C[C@]12CCC3c4ccc(O)cc4CCC3C1CCC2=O (stereo not given in full),inactive,inactive,1.87 µM (active),inactive,inactive
O=C(Nc1ccccc1Br)N[C@@H]1CCN(c2ccc(C(F)(F)F)cn2)C1,inactive,inactive,inactive,,
Clc1cc(Cl)cc(CNc2ncncc2-c2ccc3c(c2)OCO3)c1,inactive,inactive,14.8 µM (active),11.8 µM (active),
N#Cc1ccc(NC(=O)Nc2ccccc2Br)c2n[nH]nc12,inactive,inactive,inactive,,
CC(C)(C(=O)NCC(F)(F)C(F)(F)F)C(=O)N[C@@H]1C(=O)Nc2ccccc2-c2ccccc21,inactive,inactive,inactive,20.9 µM (active),inactive
CC(C(=O)O)c1ccc(-c2ccccc2)c(F)c1 (stereo not given),inactive,inactive,inactive,,13.2 µM (active)
CC(C)(C)COc1ccc(-n2cc(C(=O)O)cn2)cc1C#N,inactive,inactive,inactive,inactive,inactive
N#C[C@H]1C[C@H]2C[C@@H]2N1C(=O)[C@@H](N)C12CC3CC(CC(O)(C3)C1)C2,inactive,inactive,inactive,,inactive
CC(C)C(C)C=CC(C)C1CCC2C3=CC=C4CC(O)CCC4(C)C3CCC21C (stereo not given),inactive,inactive,inactive,inactive,inactive
C[C@]12CC[C@@H]3c4ccc(O)cc4C[C@@H](CCCCCCCCCS(=O)CCCC(F)(F)C(F)(F)F)[C@H]3[C@H]1CC[C@H]2O (stereo not given in full),inactive,inactive,inactive,,
O=C(NCc1ccncc1)C12C[C@H]3C[C@@H](C1)CC(c1ccc(Cl)cc1)(C3)C2,inactive,inactive,14.8 µM (active),16.6 µM (active),
